Experimental data reported in PubChem BioAssay (NCATS).
Inconclusive results are not listed. Unmarked numbers belong to inactive results. Calls follow the shape of the dose curve; as a rule, active = well fitted inhibition curve with a large enough effect; inconclusive = small, poorly fitted or top-dose-only effect; inactive = flat fitted curve, though single readings scatter.

target: Calcium and integrin-binding protein 1 (Homo sapiens) (UniProt Q99828); experiment: Primary qHTS for Identification of Calcium Integrin Binding Protein 1 (CIB1) Competitor (AID 1508620); conditions: CIB1-GST / FITC-alphaIIb peptide fluorescence polarization; series mostly up to 57.7 µM; activity change, negative = inhibition: at the top concentration; also: top concentration of the series differs between compounds
Sequence (Q99828 whole entry, looked up): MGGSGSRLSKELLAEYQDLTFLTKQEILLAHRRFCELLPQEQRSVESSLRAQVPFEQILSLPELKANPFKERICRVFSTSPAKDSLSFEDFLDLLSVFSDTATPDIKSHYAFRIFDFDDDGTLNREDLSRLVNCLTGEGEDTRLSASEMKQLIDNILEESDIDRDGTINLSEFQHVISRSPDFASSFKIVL
In short: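 Fluorescence polarization competition: GST-tagged CIB1 (1 uM final) preincubated with compound 15 min at room temperature, then FITC-labelled alphaIIb peptide (100 nM final) added. After 15 min at room temperature, polarization read at Ex 480/Em 540.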
% is scaled to controls: 0 for no effect and ±100 for the full control effect.

SMILES	activity change, negative = inhibition
COC(=O)C1=COC(OC2OC(CO)C(O)C(O)C2O)C2C(COC(=O)/C=C/c3ccc(O)cc3)C(O)C(O)C12 (stereo unspecified)	0.888%
COC(=O)C(CC1(O)c2ccccc2N2C(=O)C(C)(C)N(O)C21)n1cnc2ccccc2c1=O (stereo unspecified)	-2.34%
COc1c(-c2ccc(O)cc2)cc(OC)c2c1oc1cc(O)c(OC3OC(CO)C(O)C3O)cc12 (stereo unspecified)	-0.459%
C=C1CC[C@@]2(OC1)O[C@H]1CC3C4CC=C5C[C@@H](O[C@@H]6O[C@@H](C)[C@H](O)[C@@H](O)[C@H]6O)C[C@@H](O[C@@H]6O[C@H](C)[C@H](O)[C@H](O)[C@H]6O[C@@H]6O[C@@H](C)[C@H](O)[C@@H](O)[C@H]6O)[C@]5(C)C4CC[C@]3(C)[C@H]1[C@@H]2C (stereo partly specified)	-1.23% [at 30.2 µM]
CCC(C)C(=O)O[C@H]1[C@@H](O[C@H]2O[C@H](CO)[C@@H](O)[C@H](O)[C@H]2O)O[C@H](CO)[C@@H](O)[C@@H]1O (stereo partly specified)	1.39%
CC(CC(C)O[C@@H]1O[C@H](CO)[C@@H](O)[C@H](O)[C@H]1O)OC(=O)/C=C/c1ccc(O)cc1 (stereo partly specified)	3.09%
